Each structure is given as a SMILES string. Records with an inconclusive call do not appear. Calls of active or inactive are those of the source. Calls follow the shape of the dose curve; as a rule, active = well fitted curve in the direction sought with a large enough effect; inconclusive = small, poorly fitted or top-dose-only effect, or another doubt; inactive = no such curve, though single readings can be large or run the other way.

This assay in a line: Secondary Assay for Activators of Human Pyruvate Kinase M2 isoform - Cell Titer Glo Cytotoxicity for Probe SAR. Particulars: HeLa viability, CellTiter-Glo ATP luminescence, 24 h; series mostly up to 58.2 µM. The protocol: NIH Chemical Genomics Center [NCGC]
Matthew G. Vander Heiden, M.D., Ph.D. [Harvard Medical School, 77 Avenue Louis Pasteur, Boston, MA 02115]
We have identified a series of activators of the M2 isoform of human pyruvate kinase. The assay described here examines the cytotoxicity of these compounds by measuring the total ATP content of Hela cells after 24 hrs of exposure to compound.
500 Hela cells/ 4ul in media (DMEM with high glucose, 10% FBS, 1x Pen Strep, 1x NEAA) were dispensed into a white solid 1536-microwell plate with a Thermo Multidrop. The plates were incubated at 37 degrees Celsius for 24 hours. The cells were then treated with compounds using the Kalypsys pin tool, delivering 23 nl of test compounds and the control doxorubicin. The plates were then incubated for an additional 24 hours at 37 degrees C after which 4 ul of Promega Cell-Titer Glo was dispensed using the Thermo Multidrop. The plates were incubated at room temperature for 10 min before reading luminescence on the Perkin Elmer ViewLux with images collected with 2x binning and a 5 sec exposure time.
A general note: Cellular ATP, detected with luciferase, serves as a proxy for viable cell number.
As for `Cc1ccc(NS(=O)(=O)c2cc3c(cc2-c2ccco2)NC(=O)CO3)cc1C`, the compound was classed as inactive.
Under `O=C1CCc2cc(S(=O)(=O)Nc3ccccc3-c3ccccc3)ccc2N1` stands “inactive”.
Under `Cc1ccc(NS(=O)(=O)c2ccc3c(c2)NC(=O)CO3)cc1C` stands “inactive”; under `CN=c1nc(-c2ccccc2)n(-c2ccccc2)s1`, “inactive”; under `O=C1c2ccccc2C(=O)N1Cc1ccncc1`, “inactive”.
Next, `CC(=O)Nc1cccc(S(=O)(=O)Nc2ccc(C)c(C)c2)c1`: “inactive”; `Fc1ccccc1-c1ccc(-c2nc3ccc(Cl)cn3c2Nc2ccc(Cl)cc2)o1`: “inactive”; `Nc1cc(S(=O)(=O)N2CCN(S(=O)(=O)c3ccc4c(c3)OCCO4)CC2)ccn1`: “inactive”.
Consider `O=C1CCc2cc(S(=O)(=O)Nc3ccncc3)ccc2N1`, for which the call was inactive.
On to `Cc1ccc(N[S+](=O)([O-])c2cc3c(cc2CCc2ccccc2)NC(=O)CO3)cc1C`, for which the compound was called inactive.
Next, `O=C1CCc2cc(S(=O)(=O)Nc3cccc(Oc4ccccc4)c3)ccc2N1`: “inactive”; `Cc1ccc(NS(=O)(=O)c2cc3c(cc2C)OCC(=O)N3)cc1C`: “inactive”.
Under `O=C1c2ccccc2C(=O)N1c1ccc(O)cc1` stands “inactive”.
Next, `COc1ccccc1OC1=NS(=O)(=O)c2ccccc21`: “inactive”; `Cc1ccc(NS(=O)(=O)c2cc3c(cc2Cl)CCC(=O)N3)cc1Cl`: “inactive”; `Cn1c2cc(S(C)=O)sc2c2cnn(Cc3cccc(N)c3)c(=O)c21` (stereo not given): “inactive”.
Turning to `O=C1c2ccccc2C(=O)N1c1cccc(O)c1`, the outcome was inactive.
As for `N#Cc1ccc(NS(=O)(=O)c2ccc3c(c2)CCC(=O)N3)cc1`, the call was inactive.
Under `O=C1c2ccccc2C(=O)N1c1ncccc1O` stands “inactive”; under `Cc1ccc(NS(=O)(=O)c2cc3c(cc2/C=C/c2ccccc2)NC(=O)CO3)cc1C`, “inactive”; under `Cc1ccc(Cl)cc1NS(=O)(=O)c1cc2c(cc1Cl)CCC(=O)N2`, “inactive”.
Under `O=C1CCc2cc([S+](=O)([O-])NC3CCOCC3)ccc2N1` stands “inactive”; under `Cc1ccc(NC(=O)c2ccc3c(c2)CCC(=O)N3)cc1C`, “inactive”; under `Cc1c(Cl)cccc1NS(=O)(=O)c1cc2c(cc1Cl)CCC(=O)N2`, “inactive”.
Under `Cc1ccc(NS(=O)(=O)c2ccc(-c3ccccc3)cc2)cc1C` stands “inactive”; under `O=C1CCc2cc(S(=O)(=O)Nc3cccc(Cl)c3)ccc2N1`, “inactive”.
For the compound `Cc1ccc(N2C(=O)c3ccccc3C2=O)c(C)c1`, the compound was called inactive.
Next, `Cc1cc2c(s1)c1cnn(Cc3ccccc3F)c(=O)c1n2C`: “inactive”.
With `COc1ccc(-c2nc3ccccn3c2Nc2ccccc2C)cc1`, the outcome was inactive.
On to `Cc1cc(N2C(=O)c3ccccc3C2=O)no1`, for which the compound was classed as inactive.
Regarding `Cc1c(Cl)cccc1NS(=O)(=O)c1cc2c(cc1F)NC(=O)CC2`, the compound was called inactive.
On to `O=C1CCc2cc(S(=O)(=O)Nc3cccc(F)c3)ccc2N1`, for which the result was inactive.
Next, `O=C1CCc2cc(S(=O)(=O)Nc3ccc4ccccc4c3)ccc2N1`: “inactive”; `Cc1ccc2nc(-c3cccs3)c(Nc3ccccc3)n2c1`: “inactive”; `Cc1ccc(NS(=O)(=O)c2cc3c(cc2N(C)C)CCC(=O)N3)cc1C`: “inactive”.
Under `CN(C)c1cccc(S(=O)(=O)N2CCCN(S(=O)(=O)c3ccc4c(c3)OCCO4)CC2)c1` stands “inactive”; under `Cc1ccc(N(C)S(=O)(=O)c2ccc3c(c2)CCC(=O)N3)cc1C`, “inactive”.
Next, `Cc1ccc(NS(=O)(=O)c2ccc3c(c2)CCC(C)(C)O3)cc1C`: “inactive”.
With `Cc1ccc(NS(=O)(=O)c2ccc3c(c2)CCC(=O)N3)cc1`, the compound was called inactive.
Under `O=C1c2ccccc2C(=O)N1c1cccc2ccncc12` stands “inactive”.

For the origin of these results see PubChem BioAssay AID2653 (National Center for Advancing Translational Sciences (NCATS), 2010).
